In ChEMBL document CHEMBL2218924, “A broad activity screen in support of a chemogenomic map for kinase signalling research and drug discovery” (Biochem J, 2013):

Legend:
[1] = molecular target: T1, Testis-specific serine/threonine-protein kinase 1 (Homo sapiens) (UniProt Q9BXA7); settings: at 1 µM
T1 sequence (whole entry): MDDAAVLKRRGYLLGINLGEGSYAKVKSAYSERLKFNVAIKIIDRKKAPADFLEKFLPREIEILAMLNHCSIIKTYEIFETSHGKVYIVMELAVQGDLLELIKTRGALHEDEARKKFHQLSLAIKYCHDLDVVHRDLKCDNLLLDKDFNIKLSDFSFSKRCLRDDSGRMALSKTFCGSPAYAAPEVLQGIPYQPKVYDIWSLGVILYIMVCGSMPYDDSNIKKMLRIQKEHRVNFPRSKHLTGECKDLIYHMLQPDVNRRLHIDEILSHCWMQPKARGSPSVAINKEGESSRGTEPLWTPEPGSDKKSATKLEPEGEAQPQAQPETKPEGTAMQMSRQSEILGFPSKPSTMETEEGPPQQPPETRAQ

[2] = molecular target: T1, Testis-specific serine/threonine-protein kinase 1 (Homo sapiens); settings: at 10 µM
[3] = molecular target: T2, Testis-specific serine/threonine-protein kinase 2 (Homo sapiens) (UniProt Q96PF2); settings: at 10 µM
T2 sequence (whole entry): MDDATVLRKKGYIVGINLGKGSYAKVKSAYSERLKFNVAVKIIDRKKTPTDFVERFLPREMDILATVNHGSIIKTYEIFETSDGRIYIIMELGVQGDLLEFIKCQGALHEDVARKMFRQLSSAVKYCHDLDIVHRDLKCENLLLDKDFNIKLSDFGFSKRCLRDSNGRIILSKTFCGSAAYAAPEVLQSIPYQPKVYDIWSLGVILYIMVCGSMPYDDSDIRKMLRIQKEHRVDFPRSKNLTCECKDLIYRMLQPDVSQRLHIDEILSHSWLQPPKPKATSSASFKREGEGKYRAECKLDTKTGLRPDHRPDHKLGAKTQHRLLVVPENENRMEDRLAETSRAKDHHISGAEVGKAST

[4] = molecular target: T3, Tyrosine-protein kinase Tec (Homo sapiens) (UniProt P42680); settings: at 1 µM
T3 sequence (whole entry): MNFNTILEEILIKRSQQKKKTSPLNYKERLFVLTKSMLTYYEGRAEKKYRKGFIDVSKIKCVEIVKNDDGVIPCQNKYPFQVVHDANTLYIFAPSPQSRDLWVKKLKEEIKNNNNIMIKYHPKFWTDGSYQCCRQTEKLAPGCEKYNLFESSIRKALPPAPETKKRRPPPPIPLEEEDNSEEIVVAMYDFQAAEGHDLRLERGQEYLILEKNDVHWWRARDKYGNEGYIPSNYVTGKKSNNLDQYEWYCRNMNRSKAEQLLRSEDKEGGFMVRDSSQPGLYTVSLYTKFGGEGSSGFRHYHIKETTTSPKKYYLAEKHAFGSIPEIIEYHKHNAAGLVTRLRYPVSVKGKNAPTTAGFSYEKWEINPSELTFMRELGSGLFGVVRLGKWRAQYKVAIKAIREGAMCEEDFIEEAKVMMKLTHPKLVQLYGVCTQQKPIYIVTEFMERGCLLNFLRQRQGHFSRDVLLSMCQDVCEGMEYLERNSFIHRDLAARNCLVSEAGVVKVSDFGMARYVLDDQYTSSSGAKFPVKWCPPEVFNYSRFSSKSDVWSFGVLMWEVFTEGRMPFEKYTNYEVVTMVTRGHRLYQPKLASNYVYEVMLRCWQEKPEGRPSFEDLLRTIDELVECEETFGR

[5] = molecular target: T3, Tyrosine-protein kinase Tec (Homo sapiens); settings: at 10 µM
[6] = molecular target: Angiopoietin-1 receptor (Homo sapiens) (UniProt Q02763); settings: at 1 µM
[7] = molecular target: Angiopoietin-1 receptor (Homo sapiens) (UniProt Q02763); settings: at 10 µM
[8] = molecular target: High affinity nerve growth factor receptor (Homo sapiens) (UniProt P04629); settings: at 1 µM
[9] = molecular target: BDNF/NT-3 growth factors receptor (Homo sapiens) (UniProt Q16620); settings: at 10 µM
[10] = molecular target: T4, Tyrosine-protein kinase TXK (Homo sapiens) (UniProt P42681); settings: at 1 µM
T4 sequence (whole entry): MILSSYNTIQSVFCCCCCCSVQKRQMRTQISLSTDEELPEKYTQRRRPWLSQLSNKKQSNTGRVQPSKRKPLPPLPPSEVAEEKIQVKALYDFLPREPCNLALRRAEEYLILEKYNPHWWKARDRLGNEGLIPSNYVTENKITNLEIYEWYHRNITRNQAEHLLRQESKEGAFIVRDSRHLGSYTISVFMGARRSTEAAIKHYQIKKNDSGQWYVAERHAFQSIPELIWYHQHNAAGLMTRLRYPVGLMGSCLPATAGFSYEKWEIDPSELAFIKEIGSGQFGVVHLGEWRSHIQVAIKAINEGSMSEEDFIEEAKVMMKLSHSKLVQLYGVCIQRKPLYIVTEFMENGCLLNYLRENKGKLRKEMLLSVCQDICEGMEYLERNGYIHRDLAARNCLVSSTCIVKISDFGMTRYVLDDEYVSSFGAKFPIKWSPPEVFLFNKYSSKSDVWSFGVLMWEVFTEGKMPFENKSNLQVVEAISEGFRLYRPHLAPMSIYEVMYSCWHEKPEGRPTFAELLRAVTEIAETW

[11] = molecular target: T4, Tyrosine-protein kinase TXK (Homo sapiens); settings: at 10 µM
[12] = molecular target: T5, Serine/threonine-protein kinase ULK2 (Homo sapiens) (UniProt Q8IYT8); settings: at 1 µM
T5 sequence (whole entry): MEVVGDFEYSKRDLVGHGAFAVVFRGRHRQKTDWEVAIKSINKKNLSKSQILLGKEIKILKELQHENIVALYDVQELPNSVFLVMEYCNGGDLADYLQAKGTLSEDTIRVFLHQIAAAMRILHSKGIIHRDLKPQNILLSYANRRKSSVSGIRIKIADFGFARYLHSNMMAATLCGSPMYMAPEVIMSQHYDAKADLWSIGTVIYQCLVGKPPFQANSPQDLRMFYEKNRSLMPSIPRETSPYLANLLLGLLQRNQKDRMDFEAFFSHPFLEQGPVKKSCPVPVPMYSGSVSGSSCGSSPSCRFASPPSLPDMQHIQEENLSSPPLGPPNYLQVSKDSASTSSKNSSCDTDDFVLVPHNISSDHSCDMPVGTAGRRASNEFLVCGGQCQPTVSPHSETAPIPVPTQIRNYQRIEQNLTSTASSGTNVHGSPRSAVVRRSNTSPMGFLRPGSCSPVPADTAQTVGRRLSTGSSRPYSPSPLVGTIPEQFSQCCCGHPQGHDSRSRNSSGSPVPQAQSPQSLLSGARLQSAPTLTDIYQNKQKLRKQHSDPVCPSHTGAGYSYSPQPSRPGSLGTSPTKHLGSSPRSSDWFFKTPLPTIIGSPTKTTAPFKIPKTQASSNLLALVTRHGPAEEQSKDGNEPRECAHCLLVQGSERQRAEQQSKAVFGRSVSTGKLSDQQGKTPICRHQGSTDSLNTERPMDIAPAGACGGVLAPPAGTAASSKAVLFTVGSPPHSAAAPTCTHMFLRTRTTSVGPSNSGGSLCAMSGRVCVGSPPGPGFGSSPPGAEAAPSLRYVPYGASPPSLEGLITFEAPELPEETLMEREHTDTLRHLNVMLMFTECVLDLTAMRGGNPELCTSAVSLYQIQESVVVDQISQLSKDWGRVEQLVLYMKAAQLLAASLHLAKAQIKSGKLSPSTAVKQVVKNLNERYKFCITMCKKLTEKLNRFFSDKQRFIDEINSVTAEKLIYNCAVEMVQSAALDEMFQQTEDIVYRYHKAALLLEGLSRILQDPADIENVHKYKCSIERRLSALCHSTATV

[13] = molecular target: T5, Serine/threonine-protein kinase ULK2 (Homo sapiens); settings: at 10 µM
[14] = molecular target: T6, Serine/threonine-protein kinase ULK3 (Homo sapiens) (UniProt Q6PHR2); settings: at 1 µM
T6 sequence (whole entry): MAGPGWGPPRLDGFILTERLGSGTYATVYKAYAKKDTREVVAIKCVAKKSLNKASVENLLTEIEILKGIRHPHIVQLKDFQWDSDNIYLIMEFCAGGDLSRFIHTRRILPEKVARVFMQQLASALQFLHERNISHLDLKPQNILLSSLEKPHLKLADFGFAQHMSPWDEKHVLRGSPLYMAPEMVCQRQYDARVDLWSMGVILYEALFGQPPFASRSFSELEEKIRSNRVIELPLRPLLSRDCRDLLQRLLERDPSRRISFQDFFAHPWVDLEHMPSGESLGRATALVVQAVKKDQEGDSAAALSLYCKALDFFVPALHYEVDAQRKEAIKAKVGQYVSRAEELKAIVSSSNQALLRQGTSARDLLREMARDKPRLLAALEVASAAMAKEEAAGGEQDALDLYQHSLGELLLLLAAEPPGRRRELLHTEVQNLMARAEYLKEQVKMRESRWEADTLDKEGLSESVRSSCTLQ

[15] = molecular target: T6, Serine/threonine-protein kinase ULK3 (Homo sapiens); settings: at 10 µM
[16] = molecular target: Serine/threonine-protein kinase VRK2 (Homo sapiens) (UniProt Q86Y07); settings: at 1 µM
[17] = molecular target: Serine/threonine-protein kinase VRK2 (Homo sapiens) (UniProt Q86Y07); settings: at 10 µM
[18] = molecular target: Serine/threonine-protein kinase WNK2 (Homo sapiens) (UniProt Q9Y3S1); settings: at 1 µM;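 also: residual WNK2 kinase activity expressed as percent of uninhibited control, assayed in MOPS buffer at pH 7.0 containing EDTA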
[19] = molecular target: High affinity nerve growth factor receptor (Homo sapiens) (UniProt P04629); settings: at 10 µM
[20] = molecular target: BDNF/NT-3 growth factors receptor (Homo sapiens) (UniProt Q16620); settings: at 1 µM

Chain of Angiopoietin-1 receptor (Homo sapiens) (Q02763 whole entry): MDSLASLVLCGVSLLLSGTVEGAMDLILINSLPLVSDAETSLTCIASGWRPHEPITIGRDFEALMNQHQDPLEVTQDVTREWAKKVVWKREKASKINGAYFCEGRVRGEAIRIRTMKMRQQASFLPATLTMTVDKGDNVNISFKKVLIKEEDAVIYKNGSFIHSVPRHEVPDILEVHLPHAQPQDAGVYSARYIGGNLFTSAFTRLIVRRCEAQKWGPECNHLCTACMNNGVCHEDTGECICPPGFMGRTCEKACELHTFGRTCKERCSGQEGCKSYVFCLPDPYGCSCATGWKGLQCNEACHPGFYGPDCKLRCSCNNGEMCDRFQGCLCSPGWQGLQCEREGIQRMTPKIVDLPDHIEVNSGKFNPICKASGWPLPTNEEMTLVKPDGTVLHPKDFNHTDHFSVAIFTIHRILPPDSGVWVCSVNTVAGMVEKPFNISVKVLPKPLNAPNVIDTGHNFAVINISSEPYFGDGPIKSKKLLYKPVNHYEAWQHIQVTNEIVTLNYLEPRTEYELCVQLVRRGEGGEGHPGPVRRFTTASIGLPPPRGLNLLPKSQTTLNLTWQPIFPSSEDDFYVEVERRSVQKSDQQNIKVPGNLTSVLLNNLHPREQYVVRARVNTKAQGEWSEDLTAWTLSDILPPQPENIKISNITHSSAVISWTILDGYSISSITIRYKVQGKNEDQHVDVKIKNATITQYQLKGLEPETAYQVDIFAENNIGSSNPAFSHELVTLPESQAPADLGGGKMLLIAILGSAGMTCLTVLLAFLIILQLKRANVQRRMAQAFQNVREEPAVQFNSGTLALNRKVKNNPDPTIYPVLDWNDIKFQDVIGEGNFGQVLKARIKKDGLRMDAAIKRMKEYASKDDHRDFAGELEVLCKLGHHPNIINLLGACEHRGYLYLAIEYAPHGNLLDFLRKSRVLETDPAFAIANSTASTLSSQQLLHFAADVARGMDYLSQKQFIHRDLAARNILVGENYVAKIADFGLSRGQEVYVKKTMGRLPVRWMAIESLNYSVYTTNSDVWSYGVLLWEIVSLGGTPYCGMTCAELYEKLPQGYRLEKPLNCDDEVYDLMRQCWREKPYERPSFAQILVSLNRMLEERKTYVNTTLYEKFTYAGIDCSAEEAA
Chain of Serine/threonine-protein kinase WNK2 (Homo sapiens) (Q9Y3S1 whole entry): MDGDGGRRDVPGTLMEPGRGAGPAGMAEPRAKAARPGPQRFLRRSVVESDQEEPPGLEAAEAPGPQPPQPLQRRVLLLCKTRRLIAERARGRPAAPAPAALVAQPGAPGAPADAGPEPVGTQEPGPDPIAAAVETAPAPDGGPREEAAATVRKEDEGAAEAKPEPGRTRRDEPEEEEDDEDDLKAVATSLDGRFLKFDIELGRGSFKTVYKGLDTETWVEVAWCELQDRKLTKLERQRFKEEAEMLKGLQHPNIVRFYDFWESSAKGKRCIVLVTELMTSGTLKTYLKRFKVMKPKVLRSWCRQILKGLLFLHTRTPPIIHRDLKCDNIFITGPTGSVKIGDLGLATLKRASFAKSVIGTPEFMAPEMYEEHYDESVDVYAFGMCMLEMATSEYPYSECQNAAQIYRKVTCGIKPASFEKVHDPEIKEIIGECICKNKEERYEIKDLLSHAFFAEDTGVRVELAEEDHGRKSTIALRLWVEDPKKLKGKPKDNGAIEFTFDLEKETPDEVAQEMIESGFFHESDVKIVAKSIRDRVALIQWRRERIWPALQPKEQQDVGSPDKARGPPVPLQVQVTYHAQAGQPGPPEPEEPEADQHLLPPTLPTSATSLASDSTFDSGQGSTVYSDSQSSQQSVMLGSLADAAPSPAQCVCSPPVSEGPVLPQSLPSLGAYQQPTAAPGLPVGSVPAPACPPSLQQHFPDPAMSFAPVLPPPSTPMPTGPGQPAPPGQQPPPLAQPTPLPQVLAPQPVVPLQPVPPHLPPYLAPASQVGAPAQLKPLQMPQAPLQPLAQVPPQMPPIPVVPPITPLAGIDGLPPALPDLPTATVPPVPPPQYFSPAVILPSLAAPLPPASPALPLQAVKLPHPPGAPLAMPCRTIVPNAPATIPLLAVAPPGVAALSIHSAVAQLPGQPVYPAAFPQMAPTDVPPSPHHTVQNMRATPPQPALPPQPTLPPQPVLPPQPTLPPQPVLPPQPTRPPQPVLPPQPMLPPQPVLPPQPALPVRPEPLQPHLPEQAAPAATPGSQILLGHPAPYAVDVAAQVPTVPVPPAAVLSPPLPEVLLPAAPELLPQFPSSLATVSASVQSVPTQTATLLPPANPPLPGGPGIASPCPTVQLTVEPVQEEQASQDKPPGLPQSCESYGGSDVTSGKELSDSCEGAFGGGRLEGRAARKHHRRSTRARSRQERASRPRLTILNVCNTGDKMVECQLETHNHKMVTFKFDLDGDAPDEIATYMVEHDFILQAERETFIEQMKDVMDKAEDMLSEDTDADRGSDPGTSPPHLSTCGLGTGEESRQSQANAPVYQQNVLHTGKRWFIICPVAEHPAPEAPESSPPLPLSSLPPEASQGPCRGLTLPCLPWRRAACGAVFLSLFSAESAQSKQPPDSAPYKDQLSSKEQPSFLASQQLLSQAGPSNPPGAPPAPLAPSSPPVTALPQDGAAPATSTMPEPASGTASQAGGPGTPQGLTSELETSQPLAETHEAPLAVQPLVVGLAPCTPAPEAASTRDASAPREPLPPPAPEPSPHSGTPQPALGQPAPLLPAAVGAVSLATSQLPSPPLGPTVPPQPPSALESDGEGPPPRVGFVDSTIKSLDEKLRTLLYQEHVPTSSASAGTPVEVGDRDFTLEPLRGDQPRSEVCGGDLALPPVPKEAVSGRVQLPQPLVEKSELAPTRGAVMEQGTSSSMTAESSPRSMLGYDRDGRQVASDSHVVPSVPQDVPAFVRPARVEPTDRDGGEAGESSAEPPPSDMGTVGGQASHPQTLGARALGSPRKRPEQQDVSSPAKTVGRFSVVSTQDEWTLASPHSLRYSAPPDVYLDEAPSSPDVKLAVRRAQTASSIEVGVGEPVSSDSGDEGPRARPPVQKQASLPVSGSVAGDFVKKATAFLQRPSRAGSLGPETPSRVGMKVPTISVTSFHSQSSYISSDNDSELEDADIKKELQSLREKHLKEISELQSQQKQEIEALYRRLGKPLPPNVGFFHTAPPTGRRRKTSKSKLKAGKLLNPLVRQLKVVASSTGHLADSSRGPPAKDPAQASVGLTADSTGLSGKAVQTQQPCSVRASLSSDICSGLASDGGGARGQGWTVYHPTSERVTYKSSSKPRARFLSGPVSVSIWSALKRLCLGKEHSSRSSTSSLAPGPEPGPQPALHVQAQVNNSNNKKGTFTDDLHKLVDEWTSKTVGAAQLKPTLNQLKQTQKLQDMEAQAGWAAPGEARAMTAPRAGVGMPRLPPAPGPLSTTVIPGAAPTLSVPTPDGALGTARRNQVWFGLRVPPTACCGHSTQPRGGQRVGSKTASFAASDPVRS
Chain of High affinity nerve growth factor receptor (Homo sapiens) (P04629 33-796 limits assumed): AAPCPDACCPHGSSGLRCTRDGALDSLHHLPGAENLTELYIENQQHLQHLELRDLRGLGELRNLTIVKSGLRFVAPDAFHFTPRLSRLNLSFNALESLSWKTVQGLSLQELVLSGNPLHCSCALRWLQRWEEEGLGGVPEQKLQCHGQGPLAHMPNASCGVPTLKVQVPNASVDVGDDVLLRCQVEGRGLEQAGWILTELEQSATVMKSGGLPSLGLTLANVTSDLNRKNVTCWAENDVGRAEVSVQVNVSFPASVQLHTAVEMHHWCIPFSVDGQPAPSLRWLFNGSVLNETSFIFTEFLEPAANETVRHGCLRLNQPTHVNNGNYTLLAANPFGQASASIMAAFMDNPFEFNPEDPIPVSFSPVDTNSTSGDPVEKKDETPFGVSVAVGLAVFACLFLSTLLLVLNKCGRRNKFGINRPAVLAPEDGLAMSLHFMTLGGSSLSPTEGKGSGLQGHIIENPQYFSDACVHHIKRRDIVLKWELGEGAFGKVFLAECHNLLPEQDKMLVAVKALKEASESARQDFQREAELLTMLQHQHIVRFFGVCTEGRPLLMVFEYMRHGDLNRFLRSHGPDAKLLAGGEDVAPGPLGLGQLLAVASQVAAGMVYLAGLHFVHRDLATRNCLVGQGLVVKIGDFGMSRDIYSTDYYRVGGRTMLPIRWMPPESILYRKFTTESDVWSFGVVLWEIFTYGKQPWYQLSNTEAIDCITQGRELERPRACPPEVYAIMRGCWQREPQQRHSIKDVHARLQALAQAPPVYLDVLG
Chain of Serine/threonine-protein kinase VRK2 (Homo sapiens) (Q86Y07 whole entry): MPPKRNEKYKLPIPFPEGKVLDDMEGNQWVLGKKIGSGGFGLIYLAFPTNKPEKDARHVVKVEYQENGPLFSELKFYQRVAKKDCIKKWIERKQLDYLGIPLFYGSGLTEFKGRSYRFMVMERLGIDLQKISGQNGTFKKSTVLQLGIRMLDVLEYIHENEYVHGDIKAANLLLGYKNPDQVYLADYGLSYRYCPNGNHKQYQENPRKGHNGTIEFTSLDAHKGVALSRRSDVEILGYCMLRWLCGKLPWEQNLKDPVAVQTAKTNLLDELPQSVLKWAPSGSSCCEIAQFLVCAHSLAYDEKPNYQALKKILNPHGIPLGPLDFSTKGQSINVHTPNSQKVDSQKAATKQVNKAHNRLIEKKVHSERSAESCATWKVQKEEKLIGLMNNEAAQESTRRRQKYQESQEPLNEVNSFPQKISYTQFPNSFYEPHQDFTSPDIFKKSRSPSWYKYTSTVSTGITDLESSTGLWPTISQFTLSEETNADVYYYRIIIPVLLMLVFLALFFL

Structure (SMILES) | residual activity [1] [%] | residual activity [2] [%] | residual activity [3] [%] | residual activity [4] [%] | residual activity [5] [%] | residual activity [6] [%] | residual activity [7] [%] | residual activity [8] [%] | residual activity [9] [%] | residual activity [10] [%] | residual activity [11] [%] | residual activity [12] [%] | residual activity [13] [%] | residual activity [14] [%] | residual activity [15] [%] | residual activity [16] | residual activity [17] [%] | residual activity [18] | residual activity [19] [%] | residual activity [20] [%]
O=c1cc(N2CCOCC2)oc2c1ccc1ccccc12 | 101 | 82 | 78 | 93 | 96 | 81 | 97 | 106 | 102 | 90 | 85 | 102 | 88 | 106 | 94 | 105% (inactive) | 90 | 110% (inactive) | – | –
Nc1ncnc2c1cnn2-c1ccccc1 | 92 | 87 | – | 99 | 90 | 73 | 102 | 91 | 97 | – | 78 | 101 | 98 | – | 91 | 102% (inactive) | 90 | – | 83 | –
CC(C)(C)n1nc(Cc2cccc3ccccc23)c2c(N)ncnc21 | 96 | 90 | – | 53 | 10 | 71 | 28 | 80 | 24 | 43 | 7 | 106 | 95 | 109 | 90 | 92% (inactive) | 68 | 98% (inactive) | 17 | 45
O=C1Cc2c([nH]c3ccc(Br)cc23)-c2ccccc2N1 | 87 | 49 | 76 | 92 | 55 | – | – | – | 66 | – | – | – | – | – | – | 99% (inactive) | 90 | 93% (inactive) | – | –
Nc1ncnc2c1c(-c1ccc(Oc3ccccc3)cc1)cn2C1CCCC1 | 94 | 86 | 93 | – | – | 12 | 3 | 26 | -9 | 18 | 1 | 98 | – | – | 45 | 85% (inactive) | 72 | 103% (inactive) | -1 | 44
c1ccc(-c2cnc(Nc3ccc(OCCN4CCCC4)cc3)s2)cc1 | 100 | 78 | 74 | – | – | 114 | 60 | 24 | 3 | – | 60 | 59 | 16 | – | – | – | – | 123% (inactive) | 3 | 45
O=C1NC(=O)C(c2cn(CCCO)c3ncccc23)=C1c1cnccn1 | 97 | 84 | 59 | 91 | 73 | 95 | 94 | 80 | 90 | 82 | 86 | – | – | 93 | 92 | – | – | – | 64 | 87
CCN(CC)CCNC(=O)c1c(C)[nH]c(/C=C2\C(=O)Nc3ccc(Cl)cc32)c1C | 8 | 0 | 26 | 78 | 29 | 56 | 19 | -1 | -12 | 70 | 21 | 23 | 2 | 17 | 2 | – | – | – | 0 | 40
